Drawing on PubChem BioAssay, this text covers composite z-score and z-score for six compounds.

Test [1] is described as follows: binders of probe aFSTL3 on microarray, primary screen, stem cell growth factor project, biochemical, small-molecule microarray, fluorescence 635/667 (AID 1064).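 Also: measures binding of the biotinylated anti-FSTL3 antibody to printed compounds.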 The conditions noted are these: higher = more signal.
Test [2] in a line: binders from COS7 lysate, DM2A8 probe, primary screen, torsin A project, cell lysate, small-molecule microarray, fluorescence 635/667 (AID 1065). The conditions noted are these: higher = more signal, COS7 lysate expressing mutant human TOR1A.
A short description of test [3]: binders of probe aFGF2 on microarray, primary screen, stem cell growth factor project, biochemical, small-molecule microarray, fluorescence 635/667 (AID 1067).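 Also: measures binding of biotinylated aFGF2 protein to printed compounds on slides; z-score merges feature fluorescence and signal-to-noise across triplicate slides.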 The note with it: higher = more signal.
Test [4] in a line: binders of probe aFGF10 on microarray, primary screen, stem cell growth factor project, biochemical, small-molecule microarray, fluorescence 635/667 (AID 1071).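 Also: score merges 667 nm spot intensity and signal to noise from triplicate slides.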 The conditions noted are these: higher = more signal.
Test [5] has as its target Neurogenic locus notch homolog protein 2 (Homo sapiens) (UniProt Q04721). Put plainly: Notch2 binders on small-molecule microarrays, primary screen, biochemical, small-molecule microarray, 635 nm fluorescence, stem cell growth factors (AID 1073). The conditions noted are these: Notch2 binding, higher = more signal.
For test [6], the target named is Pro-neuregulin-1, membrane-bound isoform (Homo sapiens) (UniProt Q02297). Put plainly: NRG1 binders on small-molecule microarrays, primary screen, psychiatric disease protein project, biochemical, small-molecule microarray, fluorescence 635/667 (AID 1075).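 Also: score combines 667 nm spot fluorescence with signal to noise.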 The conditions noted are these: NRG1 binding, 635 nm fluorescence, higher = more signal.
Test [7] concerns Neuregulin-1 EGF-like domain. Put plainly: binders of neuregulin-1 EGF-like domain, primary screen, biochemical, small-molecule microarray, 635 nm fluorescence (AID 1081).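 Also: binding of the protein to compounds printed on small-molecule microarray slides.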 The conditions noted are these: small-molecule microarray binding, higher = more signal.
The nature of test [8]: FRG1 promoter luciferase signal modulators, primary screen, FRG1 inhibition for FSHD, cell-based, C2C12 myotubes, firefly/Renilla luciferase, luminescence (AID 1084). The conditions noted are these: higher = more signal, called active from +8 up or from −8 down.
Test [9] is described as follows: binders of probe aFST on microarray, primary screen, stem cell growth factor project, biochemical, small-molecule microarray, fluorescence 635/667 (AID 1086).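 Also: score merges 667 nm fluorescence with signal-to-noise of each printed compound spot.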 The conditions noted are these: higher = more signal.
The nature of test [10]: binders of probe aHhip on microarray, primary screen, stem cell growth factor project, biochemical, small-molecule microarray, fluorescence 635/667 (AID 1087).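 Also: score merges spot fluorescence at 667nm with spot signal to noise ratio.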 The conditions noted are these: higher = more signal.
Test [11] has as its system PRMT1 (protein arginine N-methyltransferase 1). Description: PRMT1 binders on small-molecule microarrays, primary screen, biochemical, small-molecule microarray, 635 nm fluorescence (AID 1088).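 Also: binding of Prmt1 protein to compounds spotted on small-molecule microarray slides.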 The note with it: small-molecule microarray binding, higher = more signal.
Test [12] in a line: yeast growth modulation, basal conditions, primary screen, YJM789 clinical isolate, OD600, 24 h (AID 1089).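 Also: growth of clinical yeast isolate S. cerevisiae YJM 789 seeded 1000 cells per well; test concentration not given here.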 The note with it: S. cerevisiae YJM789 growth, higher = more signal, called active from +8 up or from −8 down.
Test [13] is described as follows: fission yeast growth modulation, primary screen, strain 972, OD600, 24 h, no modulator (AID 1090).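 Also: basal condition with compound alone and no growth modifier present; test concentration not given here.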 The conditions noted are these: S. pombe 972 growth, higher = more signal, called active from +8 up or from −8 down.
Test [14] in a line: S. cerevisiae growth modulation with rapamycin, primary screen, strain BY4716, OD600, 96 h (AID 1091). Also: test concentration not given here. The note with it: higher = more signal, called active from +8 up or from −8 down.
Test [15] concerns the target Torsin-1A-interacting protein 2 (Homo sapiens) (UniProt Q8NFQ8). Description: LULL1 binders on small-molecule microarray, primary screen, cell lysate, human LULL1 lysate, 635/667 nm fluorescence (AID 1092).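 Also: probe is lysate of COS7 cells overexpressing human LULL1; score merges per-feature 667 nm fluorescence with signal-to-noise.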 The conditions noted are these: hLULL1 lysate binding, 635 nm fluorescence, higher = more signal.
Test [16] in a line: E. coli growth modulation, two-sided OD650, primary screen, E. coli filamentation project, strain DRC41, 24 h (AID 1093).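 Also: MC1000 strain lacking acrAB efflux and sulA so SOS filamentation is blocked; test concentration not given here.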 The conditions noted are these: OD650, 24 h, higher = more signal, called active from +8 up or from −8 down.
Test [17] is described as follows: small-molecule microarray binders of probe aLefty2, primary screen, biochemical, biotinylated probe, 635/667 nm fluorescence (AID 1094).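 Also: score merges spot fluorescence near 667 nm with spot signal-to-noise ratio.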 The conditions noted are these: higher = more signal.
The subject of test [18] is Noggin (protein binding on small-molecule microarray). Description: Noggin binders on small-molecule microarray, primary screen, biochemical, 635/667 nm fluorescence (AID 1095).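 Also: score merges 667 nm feature fluorescence with signal to noise over triplicate slides.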 The note with it: 635 nm fluorescence, higher = more signal.
Test [19] deals with Neurogenic locus notch homolog protein 3 (Homo sapiens) (UniProt Q9UM47). Put plainly: NOTCH3 binders on small-molecule microarray, primary screen, biochemical, 635/667 nm fluorescence (AID 1096). The note with it: NOTCH3 binding, 635 nm fluorescence, higher = more signal.
A short description of test [20]: small-molecule microarray binders of probe aEGFR, primary screen, biochemical, biotinylated probe, 635/667 nm fluorescence (AID 1097).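 Also: probe is a biotinylated anti-EGFR antibody binding compounds printed on slides; score combines fluorescence near 667 nm and signal to noise of each spot.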 The conditions noted are these: higher = more signal.

Activity calls are given as the source filed them.

Sequence of Neurogenic locus notch homolog protein 2 (Homo sapiens) (Q04721 whole entry, looked up, canonical isoform): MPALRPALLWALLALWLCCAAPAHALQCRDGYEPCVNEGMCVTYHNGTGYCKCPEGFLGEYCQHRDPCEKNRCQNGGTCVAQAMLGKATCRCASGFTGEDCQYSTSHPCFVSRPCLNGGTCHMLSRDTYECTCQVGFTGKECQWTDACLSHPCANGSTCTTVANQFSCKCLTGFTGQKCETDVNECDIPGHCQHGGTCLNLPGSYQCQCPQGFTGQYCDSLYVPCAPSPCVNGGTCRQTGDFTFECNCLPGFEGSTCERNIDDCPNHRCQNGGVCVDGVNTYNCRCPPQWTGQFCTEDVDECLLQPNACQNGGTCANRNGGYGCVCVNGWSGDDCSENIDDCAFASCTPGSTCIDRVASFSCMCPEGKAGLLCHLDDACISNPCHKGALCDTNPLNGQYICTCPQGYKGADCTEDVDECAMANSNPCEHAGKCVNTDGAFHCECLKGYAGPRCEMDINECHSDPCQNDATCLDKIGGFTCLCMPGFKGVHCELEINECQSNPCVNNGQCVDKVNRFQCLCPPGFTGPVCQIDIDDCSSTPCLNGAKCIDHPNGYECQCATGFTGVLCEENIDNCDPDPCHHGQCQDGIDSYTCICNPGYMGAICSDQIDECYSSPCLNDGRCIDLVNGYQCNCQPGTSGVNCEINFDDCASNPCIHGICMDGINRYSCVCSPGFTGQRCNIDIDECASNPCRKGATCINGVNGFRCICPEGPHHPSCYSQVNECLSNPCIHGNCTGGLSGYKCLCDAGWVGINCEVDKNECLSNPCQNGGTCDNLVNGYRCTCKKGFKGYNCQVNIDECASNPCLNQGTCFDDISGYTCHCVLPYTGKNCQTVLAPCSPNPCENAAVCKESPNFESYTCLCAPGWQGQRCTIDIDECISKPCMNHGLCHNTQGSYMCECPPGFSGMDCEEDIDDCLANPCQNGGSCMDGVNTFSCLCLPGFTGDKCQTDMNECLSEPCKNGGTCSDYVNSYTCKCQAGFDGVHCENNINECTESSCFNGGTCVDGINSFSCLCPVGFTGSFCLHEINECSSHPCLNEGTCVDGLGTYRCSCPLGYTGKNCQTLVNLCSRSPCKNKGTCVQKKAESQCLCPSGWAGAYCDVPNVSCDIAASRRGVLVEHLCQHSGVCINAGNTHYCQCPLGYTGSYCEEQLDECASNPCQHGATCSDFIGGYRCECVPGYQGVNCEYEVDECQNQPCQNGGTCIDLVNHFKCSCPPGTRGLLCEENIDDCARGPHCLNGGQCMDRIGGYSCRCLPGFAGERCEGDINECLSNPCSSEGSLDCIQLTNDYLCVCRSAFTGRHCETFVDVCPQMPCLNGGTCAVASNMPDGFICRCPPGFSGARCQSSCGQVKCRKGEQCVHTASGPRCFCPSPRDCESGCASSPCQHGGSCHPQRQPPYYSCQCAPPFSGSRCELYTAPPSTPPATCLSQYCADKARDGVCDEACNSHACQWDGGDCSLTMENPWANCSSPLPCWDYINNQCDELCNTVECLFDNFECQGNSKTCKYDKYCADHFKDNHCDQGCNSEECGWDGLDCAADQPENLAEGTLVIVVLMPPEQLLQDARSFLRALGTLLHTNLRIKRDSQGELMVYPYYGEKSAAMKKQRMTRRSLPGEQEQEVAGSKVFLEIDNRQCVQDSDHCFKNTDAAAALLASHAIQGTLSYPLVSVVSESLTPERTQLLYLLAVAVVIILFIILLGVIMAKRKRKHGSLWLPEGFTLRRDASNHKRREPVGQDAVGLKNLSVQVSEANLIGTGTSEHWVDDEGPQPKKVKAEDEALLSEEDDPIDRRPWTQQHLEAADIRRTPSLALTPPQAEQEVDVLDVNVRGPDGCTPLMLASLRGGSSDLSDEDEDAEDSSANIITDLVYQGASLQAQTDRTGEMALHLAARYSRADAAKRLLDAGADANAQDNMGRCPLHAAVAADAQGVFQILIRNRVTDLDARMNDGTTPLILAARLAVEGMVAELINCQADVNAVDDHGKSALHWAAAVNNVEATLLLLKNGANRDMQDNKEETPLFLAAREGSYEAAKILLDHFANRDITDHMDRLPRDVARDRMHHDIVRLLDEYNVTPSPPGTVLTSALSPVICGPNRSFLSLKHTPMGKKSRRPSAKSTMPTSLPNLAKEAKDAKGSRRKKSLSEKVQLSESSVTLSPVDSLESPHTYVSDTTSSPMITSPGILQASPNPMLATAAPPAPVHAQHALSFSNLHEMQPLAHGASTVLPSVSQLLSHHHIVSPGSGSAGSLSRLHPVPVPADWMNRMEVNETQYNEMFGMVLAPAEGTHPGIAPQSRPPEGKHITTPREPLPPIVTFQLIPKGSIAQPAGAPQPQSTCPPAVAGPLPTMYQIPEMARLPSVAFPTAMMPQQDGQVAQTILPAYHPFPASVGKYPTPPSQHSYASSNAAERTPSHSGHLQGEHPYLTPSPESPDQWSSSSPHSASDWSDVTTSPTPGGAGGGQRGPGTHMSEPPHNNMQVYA
Sequence of Pro-neuregulin-1, membrane-bound isoform (Homo sapiens) (Q02297 whole entry, looked up, the tested form may be a part, canonical isoform): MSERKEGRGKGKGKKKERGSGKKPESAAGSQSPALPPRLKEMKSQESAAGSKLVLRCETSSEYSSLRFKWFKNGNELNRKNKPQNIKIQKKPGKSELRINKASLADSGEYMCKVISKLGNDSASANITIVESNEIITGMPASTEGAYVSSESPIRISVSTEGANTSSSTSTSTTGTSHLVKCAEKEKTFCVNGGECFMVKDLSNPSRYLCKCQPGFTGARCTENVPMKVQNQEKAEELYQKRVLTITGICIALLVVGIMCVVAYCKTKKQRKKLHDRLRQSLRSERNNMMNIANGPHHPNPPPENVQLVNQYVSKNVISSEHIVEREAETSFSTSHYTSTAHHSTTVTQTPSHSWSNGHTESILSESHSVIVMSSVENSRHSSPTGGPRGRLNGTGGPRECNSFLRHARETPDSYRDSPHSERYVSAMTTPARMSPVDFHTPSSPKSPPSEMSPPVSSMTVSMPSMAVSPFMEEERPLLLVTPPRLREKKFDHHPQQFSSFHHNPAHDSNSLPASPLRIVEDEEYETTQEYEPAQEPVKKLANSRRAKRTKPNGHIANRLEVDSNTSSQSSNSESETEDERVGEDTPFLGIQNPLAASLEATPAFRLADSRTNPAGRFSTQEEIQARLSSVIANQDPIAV
Sequence of Torsin-1A-interacting protein 2 (Homo sapiens) (Q8NFQ8 whole entry, looked up): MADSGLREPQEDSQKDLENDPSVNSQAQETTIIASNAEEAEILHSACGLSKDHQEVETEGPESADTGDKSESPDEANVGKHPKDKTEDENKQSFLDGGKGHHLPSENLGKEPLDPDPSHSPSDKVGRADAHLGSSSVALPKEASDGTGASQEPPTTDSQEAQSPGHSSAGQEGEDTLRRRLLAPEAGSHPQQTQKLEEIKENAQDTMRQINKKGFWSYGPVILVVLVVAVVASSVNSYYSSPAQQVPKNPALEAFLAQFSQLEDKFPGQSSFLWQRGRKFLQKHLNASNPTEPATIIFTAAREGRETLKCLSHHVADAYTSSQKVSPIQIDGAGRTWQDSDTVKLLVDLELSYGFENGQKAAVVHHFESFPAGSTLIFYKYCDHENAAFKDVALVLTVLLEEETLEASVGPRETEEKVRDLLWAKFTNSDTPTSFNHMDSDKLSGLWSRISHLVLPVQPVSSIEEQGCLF

As for `COCCOC(=O)N1C(=O)[C@@]2(c3cc(C#CCCO)ccc31)[C@H](C(N)=O)[C@H]1C(=O)O[C@H](c3ccccc3)[C@H](c3ccccc3)N1[C@@H]2c1ccc(O)cc1`, the composite z-score in test [1] is -0.025; in test [2] it was -0.283; in test [3], -0.0145; in [4], 0.413; in test [5], -0.242; in test [6] it was 0.298. In addition, the composite z-score in test [7] is 0.171; in test [9] it was -0.0464; in test [10] it was -0.202; in test [11], -0.101; in test [15], 0.877; in [17] it was -0.159. The values for the composite z-score in [18], in [19] and in [20] were -0.248, -0.589 and -0.202, respectively. In addition, the z-score is 0.663 (inactive) in test [8]; 0.0223 (inactive) in test [12]; -0.0181 (inactive) in test [13]; -0.535 (inactive) in [14]; -0.844 (inactive) in test [16].
`CC(C)C(=C=CC[C@@H](O)c1ccc(OCCO)cc1)C[C@@H](O)COCc1ccccc1`: the composite z-score is -0.342 in test [1]; 0.3 in test [2]; -0.085 in test [3]; -0.376 in test [4]; -0.0534 in test [5]; -0.849 in test [6]. Moreover, the composite z-score in test [7] was 0.449; in test [9], -0.0716; in test [10] it was -0.0994; in test [11], 1.54; in test [15] it was 1.93; in test [17] it was -0.192. For the same compound, the composite z-score in test [18] is 1.65; in test [19] it was 0.652; in [20] it was -0.135. Besides, the z-score is -1.74 (inactive) in test [8]; -1.06 (inactive) in [12]; -1.09 (inactive) in [13]; -0.418 (inactive) in test [14]; 1.14 (inactive) in [16].
Regarding `Cc1ccc(S[C@]2(C(=O)O)CC(=O)N(C(C)C)[C@@H]2c2ccc(CO)cc2I)cc1`, the composite z-score in test [1] was 1.83; in test [2], 1.16; in test [3] it was 0.0477; in test [4], -0.0395; in test [5], 0.175; in test [6] it was 1.89. The composite z-score in [7] is 1.16; in test [9], 1.33; in [10], -0.148; in test [11], 1.55; in [15], 2.21; in test [17], 0.122. Besides, the composite z-score in test [18] was -0.0137; in test [19] it was 0.271; in test [20], 0.0255. Besides, the z-score in test [8] was -0.974 (inactive); in [12] it was -2.31 (inactive); in [13], -2.85 (inactive); in test [14], 1.55 (inactive); in test [16], 3.25 (inactive).
As to `CO[C@H]1O[C@H](CO)[C@@H](OC(=O)Nc2ccccc2)[C@H](OC(=O)Nc2ccccc2)[C@@H]1OC(=O)Nc1ccccc1`, the composite z-score in test [1] is -0.29; in test [2] it was 0.692; in [3] it was 0.205; in test [4], 0.784; in [5], 1.3; in test [6], 1.45. Besides, the composite z-score is 1.37 in test [7]; 1.05 in test [9]; -0.546 in [10]; 1.53 in test [11]; 3.66 in test [15]; 0.232 in test [17]. Further, the composite z-score in test [18] was determined as 1.38; in test [19] it was 1.06; in test [20] it was 0.138. Further, the z-score in test [8] is 1.89 (inactive); in test [12], 1.24 (inactive); in [13], 0.975 (inactive); in test [14], 3.37 (inactive); in test [16], -0.0493 (inactive).
Turning to `O=C1N[C@@H](Cc2ccccc2)C(=O)N2[C@@H]1C[C@@H](C(=O)O)[C@H]2c1cccc(OCCO)c1`, the composite z-score in test [1] was 0.0693; in [2] it was 0.571; in test [3], 0.0127; in [4], 0.801; in test [5], 0.399; in [6] it was 1.54. Also, the composite z-score in test [7] is 1.38; in test [9], 0.166; in [10] it was -0.0237; in test [11], 1.56; in [15] it was 1.06; in test [17], -0.0206. Also, the composite z-score was 1.43 in test [18], 0.611 in test [19] and -0.071 in test [20]. Further, the z-score in test [8] is 9.18 (active); in test [12] it was 0.809 (inactive); in test [13], -0.66 (inactive); in test [14], -0.276 (inactive); in test [16], 1.18 (inactive).
Regarding `O=C1OCCC/C=C\[C@H]2OC34C=CCN(Cc5ccccc5)C(=O)[C@H]3N(CCCO)C(=O)[C@@H]4C12` (stereo not given in full), the composite z-score was 0.985 in [1]; 2.29 in test [2]; -0.145 in [3]; -0.458 in [4]; -1.15 in [5]; 0.822 in test [6]. In addition, the composite z-score in test [7] is 0.703; in test [9] it was -0.572; in test [10], -0.0994; in [11], -0.523; in test [15], 1.83; in [17] it was -0.126. For the same compound, the composite z-score was -1.75 in [18], -0.386 in test [19] and -0.246 in [20]. For the same compound, the z-score is 0.308 (inactive) in test [8]; 0.769 (inactive) in [12]; -0.0304 (inactive) in test [13]; 0.972 (inactive) in test [14]; 0.872 (inactive) in test [16].
